Data on 41 compounds can be found in PubChem BioAssay AID1851 (National Center for Advancing Translational Sciences (NCATS), 2009).

In general, AC50 refers to the concentration giving half of the maximal activity seen.

Out of some 16,000 compounds screened, about 5,800 (36%) were called active. Another 23% or so got no clear call; they are omitted. Some of the results follow. Values without a mark were called inactive. Calls come from the whole dose curve; as a rule, active = well fitted curve in the direction sought with a large enough effect; inconclusive = small, poorly fitted or top-dose-only effect, or effect the other way; inactive = no such curve, though single readings can be large or run the other way. Numbered stars: 1 amine (or outer) side, 2 acyl side, 3 side chain; on linkers, the order of the positions; unused ones are H or OH. Bridge positions count the residues as written; N and C are the ends. Square brackets hold non-standard residues; d marks the D form. Peptide text beside a SMILES is read from it. I, II: the chains in the order shown. Actinocin(9to1) = Cc1c2oc3c(C)ccc(C(=O)[*:1])c3nc-2c(C(=O)[*:2])c(N)c1=O; aThr = C[C@H](O)[C@H](N)C(=O)O; NMeV = CN[C@H](C(=O)O)C(C)C; Sar = CNCC(=O)O
% is set by controls: 0 for no effect and ±100 for the full control effect.

Sequence of Cytochrome P450 2C19 (Homo sapiens) (P33261 whole entry, looked up): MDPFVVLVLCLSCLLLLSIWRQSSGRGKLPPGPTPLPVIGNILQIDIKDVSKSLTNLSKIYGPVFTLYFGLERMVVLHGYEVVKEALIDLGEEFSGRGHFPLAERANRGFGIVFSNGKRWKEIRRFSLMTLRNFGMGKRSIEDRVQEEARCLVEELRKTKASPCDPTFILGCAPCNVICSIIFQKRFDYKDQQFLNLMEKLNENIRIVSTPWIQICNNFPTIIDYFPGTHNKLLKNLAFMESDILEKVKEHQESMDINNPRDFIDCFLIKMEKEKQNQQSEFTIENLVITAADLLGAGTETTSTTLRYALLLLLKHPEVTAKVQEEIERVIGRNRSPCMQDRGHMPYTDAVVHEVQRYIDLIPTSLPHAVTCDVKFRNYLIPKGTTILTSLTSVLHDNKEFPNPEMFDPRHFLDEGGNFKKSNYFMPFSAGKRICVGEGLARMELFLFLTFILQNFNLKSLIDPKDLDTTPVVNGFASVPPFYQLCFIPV

This assay addresses Cytochrome P450 2C19 (Homo sapiens) (UniProt P33261). Nature of the assay: Cytochrome panel assay with activity outcomes. As to conditions: recombinant CYP, pro-luciferin dealkylation, luminescence, p450-cyp2c19; series mostly up to 57.1 µM; activity, negative = inhibition: at the top concentration.
Consider `O=C(COc1ccccc1-c1ccccc1)N/N=C/c1cccc2ccccc12`, for which the AC50 is 2.24 µM (active).
With `O=C(CSc1nc2ccccc2o1)Nc1ccccc1N1CCCCCC1`, the AC50 is 15.8 µM (active).
The same measure, in the same setting: the result for `CC1=C(C(=O)Nc2ccccc2F)C(c2ccsc2)C2=C(CC(c3ccccc3)CC2=O)N1` (stereo unspecified) reads 5.01 µM (active).
Regarding `COc1ccc(C(=O)Nc2ccc3c(c2)nc(CN2CCN(C(C)=O)CC2)n3C)cc1`, the “activity, negative = inhibition” value was 2.91%.
For `CCOc1cc(/C=N/NC(=O)c2cccc([N+](=O)[O-])c2)ccc1OS(=O)(=O)c1ccccc1`, the AC50 was 14.1 µM (active).
On the same count and under the same terms, the result for `COCCNC(=O)COc1ccc(Oc2ccccc2)cc1` reads 11.2 µM (active).
Take `O=C(c1ccco1)N1CCC2(CC1)CN(Cc1cc(C(F)(F)F)cc(C(F)(F)F)c1)C2`: the “activity, negative = inhibition” value is -26.9%.
With `Cc1cc(Br)ccc1NCc1ccccn1`, the AC50 was 0.251 µM (active).
On to `COCCOC(=O)C1=C(C)NC(=O)N(C(C)=O)C1c1ccc(Cl)cc1` (stereo unspecified), for which the AC50 is 3.55 µM (active).
As to `CCOc1ccc(-c2nnc3n2N=C(c2ccc(OC)cc2)CS3)cc1`, the AC50 was 4.47 µM (active).
Same read-out and setting: next, `CCC(CC)c1nnc(NC(=O)c2cccc(S(=O)(=O)N3CCc4ccccc43)c2)s1`: 7.94 µM (active).
In the case of `Cc1ccc(/C=C/C2=Cc3c(sc(NC(=O)CSc4n[nH]c(N)n4)c3C#N)C(C)(C)C2)o1`, the AC50 was 4.47 µM (active).
For `CN(C)S(=O)(=O)c1ccc(C(=O)Nc2ccc(CN3CCCC3)cc2)cc1`, the “activity, negative = inhibition” value was -17.7%.
On to `COC(=O)c1ccc2ccn(CC(=O)NC3CCCCC3)c2c1`, for which the AC50 is 1.58 µM (active).
Still for that read-out and setting: the result for `O=C(c1cc(-c2cccs2)on1)N1CCN(c2ccc(F)cc2)CC1` reads 1.41 µM (active).
Take `O=C(O)COc1ccc(OCCNC[C@@H](O)COc2ccccc2)cc1`: the “activity, negative = inhibition” value was -33.9%.
Take `CN[C@]1(C)[C@H]2CC[C@@H](C2)C1(C)C`: the “activity, negative = inhibition” value is -24% [at 25.6 µM].
Same read-out and setting: the result for `Cc1ccc(C)c(C(=O)CN2C(=O)c3ccccc3S2(=O)=O)c1` reads -41.5%.
For the compound `Cc1nnc(NC(=O)c2oc3c(ccc4ccccc43)c2C)s1`, the AC50 is 10 µM (active).
`COc1ccc(N2CCN(S(=O)(=O)c3ccc4c(c3)CCCC4)CC2)c([N+](=O)[O-])c1`: the AC50 was 2 µM (active).
Consider `COc1ccc(NC(=O)CSc2nnc(C3CC3)n2N)cc1`, for which the “activity, negative = inhibition” value is -23.3%.
Same read-out and setting: next, `COCCn1c(=O)c(-c2cccc(C#N)c2)nc2cnc(N(C)C)nc21`: -3.96%; `c1ccc([P+](CC[P+](c2ccccc2)(c2ccccc2)c2ccccc2)(c2ccccc2)c2ccccc2)cc1`: -40.8% [at 11.4 µM].
Take `O=C(Nc1ccc(Cl)cc1)OCc1cc(-c2ccccc2Cl)on1`: the AC50 was 0.316 µM (active).
As to `Cc1nc2cnc(N3CCN(C)CC3)nc2n(CCc2ccccc2)c1=O`, the AC50 was 5.01 µM (active).
As for `CCN1CCc2c(sc(NC(=S)NC(=O)c3ccccc3)c2C#N)C1`, the “activity, negative = inhibition” value is -59.3%.
Take `CCOC(=O)CSc1ncc(OC)c(Sc2ccc(Cl)cc2)n1`: the AC50 was 1.78 µM (active).
Same read-out and setting: the result for `c1ccc2c(Nc3ccncc3)nc(-c3ccc4c(c3)OCO4)nc2c1` reads 3.98 µM (active); that for `Cc1ccc(S(=O)(=O)N2CCN(S(C)(=O)=O)C2)cc1`, 11.2 µM (active).
On to `COc1ccc(-c2cc(C(F)(F)F)nc(NCc3cccnc3)n2)cc1`, for which the AC50 was 2.82 µM (active).
Still for that read-out and setting: next, `Cc1ccc(C(=O)N2CCN(C3c4cccc5cccc(c45)C3NS(=O)(=O)c3ccccc3)CC2)cc1` (stereo unspecified): 3.16 µM (active).
As to `O=C(c1ccncc1)N1CCC[C@@]2(CCN(c3ccccn3)C2)C1`, the AC50 is 6.31 µM (active).
Consider `c1ccc(CCNc2ccccn2)nc1`, for which the activity, negative = inhibition is 10.5% [at 11.4 µM].
Still for that read-out and setting: next, `NNC(=O)c1nn(-c2ccc(Cl)cc2)ccc1=O`: 86.7%.
The same measure, in the same setting: the result for `CC(C)(C)C(=O)[C@H]([C@@H](c1ccccc1)N1CCOCC1)N1CCOCC1` reads 27.5% [at 11.4 µM].
`COCCCNC(=O)c1ccc2c(=O)n(CC3CCCO3)c(=S)[nH]c2c1` (stereo unspecified): the “activity, negative = inhibition” value is 12%.
For `N[C@H](C(=O)O)c1ccc(C(=O)O)cc1`, the “activity, negative = inhibition” value is 53.2%.
Same read-out and setting: next, `Cc1c2oc3c(C)ccc(C(=O)N[C@@H]4C(=O)N[C@@H](C(C)C)C(=O)N5CCC[C@@H]5C(=O)N(C)CC(=O)N(C)[C@@H](C(C)C)C(=O)O[C@H]4C)c3nc-2c(C(=O)N[C@@H]2C(=O)N[C@@H](C(C)C)C(=O)N3CCC[C@@H]3C(=O)N(C)CC(=O)N(C)[C@@H](C(C)C)C(=O)O[C@H]2C)c(N)c1=O` (I: [aThr]V[dP][Sar][NMeV] / II: [aThr]V[dP][Sar][NMeV]; ester I:1-I:C, II:1-II:C; linker I:N-II:N via Actinocin(9to1)): -4.79%; `O=C(c1cnccn1)N1CCC2(CC1)CN(c1ccccn1)C2`: -19.8%.
For the compound `N#C/C(=C\NC(=S)c1ccncc1)c1nc2ccccc2s1`, the activity, negative = inhibition was -29.2% [at 11.4 µM].
Regarding `CCOCC(=O)Nc1cc(C(=O)Nc2ccccc2)ccc1Cl`, the AC50 is 10 µM (active).
